Inhibition data for 88 compounds are collected here from PubChem BioAssay AID624352 (Sanford-Burnham Center for Chemical Genomics, 2012).

Screen size: about 360,000 compounds; about 2,600 (0.72%) were called active.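 How the source made its calls: active means inhibition of the luminescence signal of 40% or more relative to plate controls, in a single-dose primary screen at 18.75 µM; inactive means the rest.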 Many of the other results were omitted from the sample, so actives are more common in it than they were.

This assay is described as follows: blockers of HIF-2a driven luciferase – luminescence, 786-0 RCC cells, primary screen (AID 624352). Conditions: 786-0 RCC cells HIF-2a reporter, overnight, at 18.8 µM, hits give high values.
`CCc1cc(=O)oc2c(C)c(OCC(=O)N3CC[C@@]4(O)CCCC[C@H]4C3)ccc12`: the inhibition is -4.19% (inactive).
Turning to `CCN1CCN(C(=O)C2(NC(=O)Nc3cccc(F)c3)CCCCC2)CC1`, the inhibition was 9.23% (inactive).
In the case of `Cc1ccc(-c2noc(CNC(=O)c3ccoc3C)n2)cc1`, the inhibition is 89% (active).
`CCOC(=O)c1sc(/N=C/C2=C(O)CC(C)(C)CC2=O)c(C(=O)OCC)c1C`: the inhibition is -268% (inactive).
`O=C(CCN1C(=O)c2ccccc2C1=O)Nc1ccncc1`: the inhibition is 13.6% (inactive).
As for `CCOc1cccc(NC(=O)Cn2nc(-c3ccc4c(c3)OCCO4)ccc2=O)c1`, the figure is 3.02% (inactive); as for `C[C@]12c3[nH]c4ccc(Cl)cc4c3CCN1C(=O)[C@@H](CC(=O)NCCCn1ccnc1)C[C@@H]2C(=O)N1CCOCC1`, 6.91% (inactive).
With `CCc1ccc(-n2c(=S)sc3c(=O)n(-c4ccccc4OC)c(=S)[nH]c32)cc1`, the inhibition is 8.96% (inactive).
`O=C(CCCn1c(=O)oc2ccccc21)Nc1cccnc1`: the inhibition is 2.59% (inactive).
For the compound `CCCc1nc2c([nH]1)C(c1cccnc1)C(C#N)=C(N)O2` (stereo not drawn), the inhibition was 20.2% (inactive).
The value for `O=C(COC(=O)Cc1ccccc1F)NCCc1ccccc1` was -1.26% (inactive).
With `NC[C@H](Cc1ccccc1)NCCc1cc(C(F)(F)F)cc(C(F)(F)F)c1`, the inhibition is 8.13% (inactive).
The value for `O=c1c(-c2ccccc2Cl)c[nH]n1-c1ccccc1` was -21.8% (inactive).
As to `CC(C)n1cnc2c(Nc3cccc(Cl)c3)nc(N(CCO)CCCO)nc21`, the inhibition is 51.3% (active).
Regarding `O=C(c1ccc(Cl)c(S(=O)(=O)N2CCCCCC2)c1)N1CCN(c2ccc(O)cc2)CC1`, the inhibition is 11.3% (inactive).
The value for `CC(NS(=O)(=O)c1ccccc1)c1n[nH]c(=S)n1-c1ccccc1` (stereo not drawn) was 16.8% (inactive); that for `N#Cc1cccc(NC(=O)COC(=O)c2ccccc2C(=O)c2ccc(Cl)c([N+](=O)[O-])c2)c1` was 94.8% (active); that for `Cc1nc(SCC(=O)c2ccccc2)c([N+](=O)[O-])[nH]1` was 8.52% (inactive).
As to `O=C(CNC(=O)OCc1ccccc1)Oc1cc2oc(=O)cc(-c3ccccc3)c2cc1Cl`, the inhibition was -13.9% (inactive).
Take `COC(=O)c1c(NC(=O)C2CC(C)=C(C)CC2C(=O)O)sc2c1CCCCC2` (stereo not drawn): the inhibition is 16% (inactive).
As for `O=C1NC(Nc2nc3ccccc3s2)(C(F)(F)F)C(=O)N1C1CCCCC1` (stereo not drawn), the figure is -11.7% (inactive); as for `CCOc1cc(/C=C(/C#N)c2ccc(Cl)cc2)cc(Cl)c1OCC(=O)O`, 91.8% (active).
As for `O=C(CCCN1C(=O)/C(=C\c2ccco2)SC1=S)Nc1cccc2ccccc12`, the inhibition was 56.3% (active).
Consider `Cc1cccc(OCC(=O)OCC(=O)Nc2ccc(Cl)cn2)c1`, for which the inhibition is 11.3% (inactive).
For the compound `O=C(CCl)N(Cc1cccc([N+](=O)[O-])c1)c1cccc(Cl)c1`, the inhibition was 40.9% (active).
`FC(F)(F)c1nnc2c3ccccc3c(Cl)nn12`: the inhibition is 16.8% (inactive).
For `C=CCN(C(=O)Cn1ncc2c1-c1cc(C)ccc1OC2)c1ccccc1`, the inhibition was 8.04% (inactive).
Regarding `O=C(CSc1nc2cccc(F)c2c(=O)n1-c1ccccc1)Nc1ccc2c(c1)CCC2`, the inhibition is -5.39% (inactive).
Turning to `COc1cc(OC)c(NS(=O)(=O)c2cn(C)cn2)cc1Cl`, the inhibition was 6.21% (inactive).
As for `C[C@@H](NC(=O)[C@@H]1Cc2ccccc2CN1)C(=O)NC1CCCC1`, the inhibition was -3.06% (inactive).
Take `CC(OC(=O)/C=C/c1ccccc1)C(=O)NC1CCCCC1C` (stereo not drawn): the inhibition is 8.8% (inactive).
As to `COCCNc1ncnc2c1ncn2[C@H]1CN(Cc2ccc(OC)cc2)C[C@@H](CO)O1`, the inhibition is -2.96% (inactive).
Consider `Cc1cc(C(=O)N2CCCC2(C)C(=O)O)c(C)o1` (stereo not drawn), for which the inhibition is -4.82% (inactive).
As for `CO/N=C/CC(=O)c1ccc(OC)cc1`, the inhibition is -11.6% (inactive).
`Cc1coc2c(O)cc3c(c12)OC1(N2CCCCC2)C(=O)NCCCC31` (stereo not drawn): the inhibition was 56.7% (active).
The value for `CCc1ccc(-c2cc(C)no2)cc1S(=O)(=O)NCCc1ccc(S(N)(=O)=O)cc1` was 9.29% (inactive).
As for `COc1ccc(C(=O)Nc2ccccc2C(=O)N/N=C/c2ccc(O)c(OC)c2)cc1`, the figure is 69.5% (active).
For `Cc1ccc(NC(=O)CCCNC(=O)c2ccc(Cl)cc2)cc1S(=O)(=O)N1CCOCC1`, the inhibition was 5.62% (inactive).
Take `O=S1(=O)CC(N2CCN(Cc3ccccc3F)CC2)CN1Cc1cn(Cc2cccc(C(F)(F)F)c2)nn1` (stereo not drawn): the inhibition was 1.15% (inactive).
Turning to `CC1(C(=O)NS(=O)(=O)c2cccc(OC(F)F)c2)CCN1C(=O)COc1ccc(Cl)cc1` (stereo not drawn), the inhibition is 6.16% (inactive).
On to `O=C(C[n+]1ccc2c(c1)nnn2-c1ccccc1)c1ccc(Cl)cc1`, for which the inhibition is -14.6% (inactive).
As for `CCCOc1ccc(C(=O)C(CCC(CNCC)C(=O)c2ccc(OCCC)cc2)CNCC)cc1` (stereo not drawn), the figure is 98.1% (active); as for `CC=CCn1c(SCCCc2ccccc2)nc2c1c(=O)[nH]c(=O)n2C`, 3.87% (inactive); as for `CCc1ccc(CNC(=O)C2CC(=O)N(CCc3ccc(C)cc3)C2)cc1` (stereo not drawn), -8.53% (inactive).
Consider `O=C(OC12CC3CC(CC(C3)C1)C2)c1ccc(NCc2cc(O)ccc2O)cc1`, for which the inhibition was 88.1% (active).
Regarding `O=C(/C=C(O)/C=C/c1ccc(O)cc1)/C=C/c1ccc(O)cc1`, the inhibition was -18.9% (inactive).
As for `COc1cc(C(O)c2nc(-c3cccc(C(=O)O)c3)cs2)ccc1F` (stereo not drawn), the figure is -9.8% (inactive).
As for `COCCNC(=O)CN(Cc1ccco1)C(=O)CCC(=O)Nc1nccs1`, the inhibition was 3.02% (inactive).
Regarding `CC(C)(C)c1ccc(Oc2ccc(N)cc2)cc1`, the inhibition was 94.1% (active).
Regarding `C=CCN1C(=NC(=O)COc2ccccc2)SC2CS(=O)(=O)CC21` (stereo not drawn), the inhibition is 4.93% (inactive).
Take `O=C(CNCc1ccc(Cl)cc1)Nc1cccc(C(=O)O)c1`: the inhibition is 2.72% (inactive).
As for `COc1ccc(NC(=O)/C(Cl)=C(/Cl)S(=O)Cc2ccc(C)cc2)cn1` (stereo not drawn), the inhibition is 90.8% (active).
`CCOCCCN(C(=O)Cn1nnc(-c2ccc(OC)c(OC)c2)n1)C(CC)C(=O)NC1CCCC1` (stereo not drawn): the inhibition is 18.1% (inactive).
As for `CCN1CCN(C(=O)c2cc3cc4ccc(OC)cc4nc3s2)CC1`, the figure is -78.9% (inactive); as for `O=S(=O)(NCc1ccccn1)c1ccc(Br)s1`, -3.82% (inactive); as for `O=C(COC(=O)CN1C(=O)C2CCCCC2C1=O)Nc1ccc(F)c(F)c1F` (stereo not drawn), 15.9% (inactive).
`NS(=O)(=O)c1ccc(CNC(=O)c2ccc(Cl)cc2[N+](=O)[O-])cc1`: the inhibition is 2.46% (inactive).
For the compound `CC(C)NC(=O)Nc1cccc2c1O[C@H](CN(C)S(=O)(=O)c1cccs1)[C@@H](C)CN([C@H](C)CO)C2=O`, the inhibition was 12.7% (inactive).
For `COCCCNC(=O)CNC(=O)c1nn(-c2ccc(OC)cc2)c(=O)c2ccccc12`, the inhibition is 4.73% (inactive).
Take `O=C(CSc1c2c(nc3ccc(Cl)cc13)CCCC2)NCc1ccco1`: the inhibition was 17.8% (inactive).
For the compound `CN(CCc1ccccc1)C(=O)c1cccc(NC(=O)Cc2cccc(NC(=O)C3CCCN(C(=O)CCc4ccccc4)C3)c2)c1` (stereo not drawn), the inhibition is 1.76% (inactive).
For the compound `COc1ccc(CC(N)c2csc(NC(=O)NC(c3ccccc3)c3ccccc3)n2)cc1` (stereo not drawn), the inhibition is 4.75% (inactive).
`O=c1cc(C(F)(F)F)[nH]c(=O)n1C1CCCCC1`: the inhibition is 3.85% (inactive).
Turning to `Cc1cccc(-n2ncc(Cl)c(Cl)c2=O)c1`, the inhibition was 84.5% (active).
As for `COCCN(C(=O)CCC(=O)Nc1ccccn1)C(C(=O)NCCC(C)C)c1ccc(OC)cc1` (stereo not drawn), the figure is 12.7% (inactive).
For `COc1cc(SC)ccc1C(=O)Nc1nc(C)cs1`, the inhibition was 77.6% (active).
For `CN(c1ccc2nc3ccccc3c(=O)n2n1)C1CCCCC1`, the inhibition was 78.2% (active).
For the compound `Cc1cc(Cl)c(S(=O)(=O)N(C)C)cc1OCC(N)=O`, the inhibition is 7% (inactive).
Take `Cc1ccc(C(=O)N2CC(=O)Nc3ccccc32)o1`: the inhibition was 14.2% (inactive).
Consider `Cc1ccc(-c2cc(C(=O)N/N=C/C=C/c3ccccc3)n[nH]2)o1`, for which the inhibition is -1.73% (inactive).
The value for `O=C1/C(=C\c2ccc([N+](=O)[O-])cc2)CS(=O)(=O)C/C1=C/c1ccc([N+](=O)[O-])cc1` was 92.6% (active); that for `O=C1NC(=O)C(CCc2ccccc2)(c2ccccc2)N1` (stereo not drawn) was 17.5% (inactive); that for `C[C@H]1Cn2cnc(C(=O)N[C@@H](Cc3c[nH]c4ccccc34)C(=O)OC(C)(C)C)c2C(=O)N1` was -4.95% (inactive).
The value for `Cn1c(=O)c2ccccc2n(CC(=O)Nc2ccc3c(c2)OCCO3)c1=O` was 0.929% (inactive); that for `NCCCCCC(=O)N/N=C/c1ccc2nccnc2c1` was 7.39% (inactive).
As for `COc1cc2c(cc1OC)CC1(CCCCC1)N=C2`, the figure is 10.1% (inactive); as for `CN(C)CCn1c2c(c(SCC(=O)Nc3ccccc3C(F)(F)F)nc1=O)CCCC2`, 11.7% (inactive).
For the compound `Cn1c(=O)cc(SCC(=O)N2CCN(C(=O)c3ccco3)CC2)c2ccccc21`, the inhibition is -11.7% (inactive).
As for `COc1ccc(NC(=O)C2C3C=CC(C3)C2C(=O)NCc2ccccn2)c(OC)c1` (stereo not drawn), the figure is 10.9% (inactive); as for `O=C(c1cn(-c2ccccc2)nc1-c1cccnc1)N1CCN(S(=O)(=O)c2ccccc2F)CC1`, 9.12% (inactive); as for `COCCNC(=O)Nc1ccc2nc(-c3ccco3)c(-c3ccco3)nc2c1`, 42.3% (active).
As for `CC(NC(=O)C(=O)NN=C1CCC(C(C)(C)C)CC1)c1ccccc1` (stereo not drawn), the figure is 13.2% (inactive); as for `Cc1cc(NS(=O)(=O)c2ccc(NC(=S)NC(=O)c3ccc(F)cc3Cl)cc2)no1`, 21.4% (inactive); as for `Cc1cc(C)c(S(=O)(=O)N2CCOCC2)cc1C`, 16.4% (inactive).
The value for `COc1ccc(-c2cnc3c(c2)C(=O)N([C@H](C)CO)C[C@@H](C)[C@H](CN(C)Cc2ccccc2)O3)cc1` was -3.08% (inactive); that for `Cc1ccc(SCCC(=O)NC(C(C)C)C(C)C)cc1` was 23.2% (inactive); that for `O=C(NCCc1c[nH]c2ccc(Cl)cc12)c1ccc([N+](=O)[O-])cc1` was -9.18% (inactive).
On to `OCCC#Cc1ccc(N2C(c3ccsc3)=Cc3ccc(F)cc3C2c2c[nH]c3ccccc23)cc1` (stereo not drawn), for which the inhibition was -21.5% (inactive).

Broadly, the inhibition is the change of the read-out against control, counted positive when it falls.
